Experimental data published in the supplement of paper PMC10849652.
About 7,900 targets were measured; listed, in parts, are those with a hit and a random draw of the rest. About 0.6% of all pairs of compound and target were hits.

Experiments:
Assay in all cases: log2 fold change, soluble protein after heating vs DMSO (PISA); higher = thermal stabilisation; K562 cells, 10 uM, 30 min; active = over 0.2 and 3.5 SD of the protein, either way, in both replicates (recomputed)
[1] = compound: NC(=O)Nc1cc(-c2cccc(F)c2)sc1C(=O)N[C@H]1CCCNC1
How it was run: (§1)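 For each measurement, 10 μM compound was applied for 30 min to K562 cells at 2×10^6 cells/mL. Aliquots were heated for 3 min across 48°C-58°C, pooled, and extracted in PBS with 0.5% NP-40 at 4°C; the supernatant after 21,000xg for 90 min was soluble protein. This was quantified by TMTpro 16plex LC-MS/MS with channel sums equalised, and thermal stability was reported relative to control samples from duplicates, on a log2 fold-change scale.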

[2] = compound: NC(=O)c1cnc(N[C@@H]2CCCC[C@@H]2N)nc1Nc1cccc(-n2nccn2)c1
How it was run: as §1

[3] = compound: NC1(c2ccc(-c3nc4ccn5c(=O)[nH]nc5c4cc3-c3ccccc3)cc2)CCC1
How it was run: as §1

[4] = compound: NCC(=O)Nc1ccc(-n2nc(C(F)(F)F)cc2-c2ccc3c(ccc4ccccc43)c2)cc1
How it was run: as §1

[5] = compound: Nc1ccccc1NC(=O)c1ccc(CNC(=O)OCc2cccnc2)cc1 [entinostat]
How it was run: as §1

[6] = compound: O=C(CCCCCCC(=O)Nc1ccccc1)NO [vorinostat]
How it was run: as §1

[7] = compound: O=C(CCCCCCNC(=O)c1cnc(N(c2ccccc2)c2ccccc2Cl)nc1)NO [citarinostat]
How it was run: as §1

[8] = compound: O=C(O)c1ccc2c(c1)nc(Nc1cccc(Cl)c1)c1ccncc12 [silmitasertib]
How it was run: as §1

[9] = compound: O=C1NC(=O)C(c2cnc3ccccn23)=C1c1cn2c3c(cc(F)cc13)CN(C(=O)N1CCCCC1)CC2
How it was run: as §1

[10] = compound: c1cc(OCCN2CCCCC2)cc(-c2n[nH]c3ccc(-c4nnc[nH]4)cc23)c1
How it was run: as §1

[11] = compound: c1cn2cc(-c3ccc4cn[nH]c4c3)nc(Nc3ccc(N4CCOCC4)cc3)c2n1 [entospletinib]
How it was run: as §1

Measured: log2 fold change

FKBP7 (UniProt Q9Y680)
inactive: [1] -0.034 | [2] -0.017 | [3] 0.005 | [4] -0.037 | [5] -0.029 | [6] -0.017 | [7] -0.02 | [8] 0.079 | [9] 0.008 | [10] -0.097 | [11] -0.012

GEMIN5 (UniProt Q8TEQ6)
Sequence of UniProt Q8TEQ6 (Q8TEQ6 whole entry, looked up): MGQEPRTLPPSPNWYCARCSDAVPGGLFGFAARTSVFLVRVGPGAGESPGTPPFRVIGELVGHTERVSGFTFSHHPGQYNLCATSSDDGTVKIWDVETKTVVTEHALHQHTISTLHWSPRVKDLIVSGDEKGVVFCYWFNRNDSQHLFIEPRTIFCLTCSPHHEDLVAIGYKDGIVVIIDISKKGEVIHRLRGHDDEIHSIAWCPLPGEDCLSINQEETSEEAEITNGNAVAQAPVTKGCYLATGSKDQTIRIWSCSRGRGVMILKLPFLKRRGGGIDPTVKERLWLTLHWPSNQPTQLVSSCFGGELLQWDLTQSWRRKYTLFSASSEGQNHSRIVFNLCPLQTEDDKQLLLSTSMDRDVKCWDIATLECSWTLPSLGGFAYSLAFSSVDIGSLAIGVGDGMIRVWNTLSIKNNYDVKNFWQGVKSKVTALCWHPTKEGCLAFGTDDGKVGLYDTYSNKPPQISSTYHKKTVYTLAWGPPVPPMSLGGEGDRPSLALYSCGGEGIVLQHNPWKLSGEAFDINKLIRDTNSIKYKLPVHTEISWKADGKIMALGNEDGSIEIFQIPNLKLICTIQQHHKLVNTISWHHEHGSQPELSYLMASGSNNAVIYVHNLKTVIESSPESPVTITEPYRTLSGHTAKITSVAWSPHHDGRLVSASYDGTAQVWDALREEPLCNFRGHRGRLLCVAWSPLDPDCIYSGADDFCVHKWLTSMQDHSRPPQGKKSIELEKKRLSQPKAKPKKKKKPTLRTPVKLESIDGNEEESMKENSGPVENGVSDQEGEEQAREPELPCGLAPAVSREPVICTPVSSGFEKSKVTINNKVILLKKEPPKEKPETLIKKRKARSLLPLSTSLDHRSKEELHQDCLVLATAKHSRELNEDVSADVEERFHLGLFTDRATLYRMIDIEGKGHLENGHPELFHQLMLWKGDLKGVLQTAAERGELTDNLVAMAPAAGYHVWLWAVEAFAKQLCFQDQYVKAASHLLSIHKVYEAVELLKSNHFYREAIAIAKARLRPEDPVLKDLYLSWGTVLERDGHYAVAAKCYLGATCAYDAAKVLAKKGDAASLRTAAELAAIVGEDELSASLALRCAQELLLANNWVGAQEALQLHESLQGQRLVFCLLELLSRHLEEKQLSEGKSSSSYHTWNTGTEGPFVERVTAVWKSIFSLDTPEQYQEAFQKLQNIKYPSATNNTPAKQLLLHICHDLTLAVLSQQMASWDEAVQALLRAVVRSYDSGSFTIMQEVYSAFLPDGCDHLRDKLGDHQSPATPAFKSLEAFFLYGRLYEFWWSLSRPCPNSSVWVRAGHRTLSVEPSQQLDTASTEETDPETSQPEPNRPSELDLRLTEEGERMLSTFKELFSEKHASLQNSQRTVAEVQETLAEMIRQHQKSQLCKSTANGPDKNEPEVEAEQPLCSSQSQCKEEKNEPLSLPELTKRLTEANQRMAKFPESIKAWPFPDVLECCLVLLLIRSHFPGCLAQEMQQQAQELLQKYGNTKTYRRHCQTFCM
inactive: [1] -0.011 | [2] -0.018 | [3] -0.133 | [4] -0.015 | [5] 0.029 | [6] -0.046 | [7] -0.065 | [8] 0.009 | [9] -0.057 | [10] -0.034 | [11] 0.058

GALC (UniProt P54803)
inactive: [1] 0.015 | [2] 0.016 | [3] -0.165 | [4] 0.001 | [5] -0.012 | [6] -0.138 | [7] 0.017 | [8] 0.042 | [9] 0 | [10] 0.096 | [11] 0.067

HIP1R (UniProt O75146)
Sequence of UniProt O75146 (O75146 whole entry, looked up): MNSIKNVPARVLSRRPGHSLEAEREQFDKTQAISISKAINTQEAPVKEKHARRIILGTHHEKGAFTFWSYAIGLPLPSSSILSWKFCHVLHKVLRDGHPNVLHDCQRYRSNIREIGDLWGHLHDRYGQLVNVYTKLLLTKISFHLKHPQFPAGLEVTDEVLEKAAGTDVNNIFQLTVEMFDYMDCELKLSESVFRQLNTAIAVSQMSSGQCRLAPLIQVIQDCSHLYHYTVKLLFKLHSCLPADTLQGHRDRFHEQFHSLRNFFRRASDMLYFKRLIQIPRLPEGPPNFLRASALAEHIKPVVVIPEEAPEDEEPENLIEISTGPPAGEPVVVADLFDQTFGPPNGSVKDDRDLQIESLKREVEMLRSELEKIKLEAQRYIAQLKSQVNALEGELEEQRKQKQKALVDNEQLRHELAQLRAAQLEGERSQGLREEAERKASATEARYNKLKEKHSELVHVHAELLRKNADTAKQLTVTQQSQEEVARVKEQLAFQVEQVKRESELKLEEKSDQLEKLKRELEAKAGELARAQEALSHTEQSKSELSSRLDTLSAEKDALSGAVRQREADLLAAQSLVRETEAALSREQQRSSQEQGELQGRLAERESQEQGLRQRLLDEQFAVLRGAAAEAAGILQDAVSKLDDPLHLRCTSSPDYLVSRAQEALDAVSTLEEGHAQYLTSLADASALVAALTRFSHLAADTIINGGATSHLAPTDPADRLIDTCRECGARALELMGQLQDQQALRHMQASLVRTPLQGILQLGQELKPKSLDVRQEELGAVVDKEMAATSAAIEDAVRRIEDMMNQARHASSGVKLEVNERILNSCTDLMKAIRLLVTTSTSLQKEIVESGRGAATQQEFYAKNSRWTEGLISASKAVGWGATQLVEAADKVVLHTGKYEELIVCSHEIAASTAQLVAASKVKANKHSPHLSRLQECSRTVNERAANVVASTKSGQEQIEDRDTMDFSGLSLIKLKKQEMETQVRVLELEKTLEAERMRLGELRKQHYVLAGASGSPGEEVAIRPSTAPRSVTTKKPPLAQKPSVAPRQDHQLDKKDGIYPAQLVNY
inactive: [1] -0.032 | [2] -0.001 | [3] -0.138 | [4] 0.014 | [5] 0.027 | [6] 0.069 | [7] 0.022 | [8] 0 | [9] -0.024 | [10] -0.005 | [11] -0.029

HEXB (UniProt P07686)
inactive: [1] 0.003 | [2] -0.051 | [3] -0.145 | [4] -0.034 | [5] 0.004 | [6] -0.042 | [7] 0.033 | [8] 0.007 | [9] -0.034 | [10] -0.003 | [11] -0.026

GSR (UniProt P00390)
Sequence of UniProt P00390 (P00390 whole entry, looked up): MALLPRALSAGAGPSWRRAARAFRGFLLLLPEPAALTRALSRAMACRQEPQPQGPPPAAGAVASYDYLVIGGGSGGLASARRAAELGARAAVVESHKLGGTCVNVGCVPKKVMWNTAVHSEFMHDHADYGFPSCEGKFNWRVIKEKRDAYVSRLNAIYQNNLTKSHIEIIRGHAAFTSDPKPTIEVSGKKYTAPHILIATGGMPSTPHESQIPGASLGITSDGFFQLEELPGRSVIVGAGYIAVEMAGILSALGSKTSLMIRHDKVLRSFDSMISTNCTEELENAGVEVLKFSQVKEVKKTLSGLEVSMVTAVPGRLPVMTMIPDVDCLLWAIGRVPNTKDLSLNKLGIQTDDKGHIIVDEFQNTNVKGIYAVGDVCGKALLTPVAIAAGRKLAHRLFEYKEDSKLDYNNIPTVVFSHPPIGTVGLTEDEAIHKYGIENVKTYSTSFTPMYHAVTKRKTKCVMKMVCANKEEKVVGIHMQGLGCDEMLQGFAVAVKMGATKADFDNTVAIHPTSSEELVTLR
inactive: [1] 0.008 | [2] -0.046 | [3] 0 | [4] -0.03 | [5] -0.011 | [6] 0.019 | [7] 0.028 | [8] -0.027 | [9] -0.023 | [10] 0.018 | [11] -0.047

GLS isoform 3 (UniProt O94925)
Sequence of UniProt O94925 (O94925 whole entry, looked up): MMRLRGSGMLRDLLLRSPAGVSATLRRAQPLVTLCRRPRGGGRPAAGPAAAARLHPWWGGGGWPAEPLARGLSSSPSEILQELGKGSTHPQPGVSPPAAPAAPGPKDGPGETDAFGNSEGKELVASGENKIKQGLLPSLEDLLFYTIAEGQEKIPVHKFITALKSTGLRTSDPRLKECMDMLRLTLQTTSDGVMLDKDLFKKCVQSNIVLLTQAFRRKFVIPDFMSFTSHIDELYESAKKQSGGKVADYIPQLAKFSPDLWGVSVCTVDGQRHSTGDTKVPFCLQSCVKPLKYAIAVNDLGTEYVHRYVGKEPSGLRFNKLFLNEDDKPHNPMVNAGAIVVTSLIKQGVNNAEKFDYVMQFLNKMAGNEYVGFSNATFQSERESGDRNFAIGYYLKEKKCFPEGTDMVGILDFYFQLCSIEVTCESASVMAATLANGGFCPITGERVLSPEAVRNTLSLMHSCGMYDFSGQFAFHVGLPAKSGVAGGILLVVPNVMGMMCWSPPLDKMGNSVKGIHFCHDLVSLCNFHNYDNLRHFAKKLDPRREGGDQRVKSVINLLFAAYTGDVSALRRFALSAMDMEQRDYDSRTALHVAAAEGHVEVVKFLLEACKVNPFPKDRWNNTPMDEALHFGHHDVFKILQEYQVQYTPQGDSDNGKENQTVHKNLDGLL
inactive: [1] -0.133 | [2] 0.154 | [3] -0.285 | [4] 0.01 | [5] -0.017 | [6] 0.019 | [7] 0.169 | [8] 0 | [9] -0.24 | [10] 0.071 | [11] -0.055

GALNT11 (UniProt Q8NCW6)
Sequence of UniProt Q8NCW6 (Q8NCW6 whole entry, looked up): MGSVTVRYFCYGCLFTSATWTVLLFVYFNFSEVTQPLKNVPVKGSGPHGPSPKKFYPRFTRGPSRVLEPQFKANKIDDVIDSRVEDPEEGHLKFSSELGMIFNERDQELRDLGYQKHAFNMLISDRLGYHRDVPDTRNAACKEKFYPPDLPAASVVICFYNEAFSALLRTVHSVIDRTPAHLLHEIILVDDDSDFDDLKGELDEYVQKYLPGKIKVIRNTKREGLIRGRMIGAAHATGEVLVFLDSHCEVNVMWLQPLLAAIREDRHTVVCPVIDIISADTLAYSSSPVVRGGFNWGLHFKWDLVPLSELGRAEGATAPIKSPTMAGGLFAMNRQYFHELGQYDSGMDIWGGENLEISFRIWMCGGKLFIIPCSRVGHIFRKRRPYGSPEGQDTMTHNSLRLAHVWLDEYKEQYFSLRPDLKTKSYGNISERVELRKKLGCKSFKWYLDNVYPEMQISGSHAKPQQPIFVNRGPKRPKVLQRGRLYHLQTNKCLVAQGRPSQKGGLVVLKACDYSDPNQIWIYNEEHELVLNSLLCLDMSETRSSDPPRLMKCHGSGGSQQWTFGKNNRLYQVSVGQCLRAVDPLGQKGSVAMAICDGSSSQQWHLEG
inactive: [1] 0.001 | [2] -0.119 | [3] -0.224 | [4] -0.023 | [5] -0.012 | [6] 0.01 | [7] 0.079 | [8] 0.027 | [9] -0.021 | [10] 0.002 | [11] -0.159

HDDC2 (UniProt Q7Z4H3)
inactive: [1] -0.013 | [2] 0.111 | [3] -0.005 | [4] 0.032 | [5] -0.03 | [6] -0.036 | [7] 0.032 | [8] -0.032 | [9] 0.029 | [10] -0.041 | [11] -0.001

GTF2B (UniProt Q00403)
Sequence of UniProt Q00403 (Q00403 whole entry, looked up): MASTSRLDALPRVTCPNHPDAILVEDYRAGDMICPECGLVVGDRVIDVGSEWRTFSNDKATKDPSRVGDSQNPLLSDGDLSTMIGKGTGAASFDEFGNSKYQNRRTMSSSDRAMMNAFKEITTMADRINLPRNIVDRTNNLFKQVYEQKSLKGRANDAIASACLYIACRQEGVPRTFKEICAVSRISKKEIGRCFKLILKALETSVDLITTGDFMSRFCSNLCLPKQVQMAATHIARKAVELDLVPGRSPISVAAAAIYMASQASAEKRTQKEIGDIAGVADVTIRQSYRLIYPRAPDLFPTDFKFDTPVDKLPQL
inactive: [1] -0.009 | [2] -0.08 | [3] -0.172 | [4] -0.056 | [5] 0.047 | [6] 0.211 | [7] 0.037 | [8] 0.005 | [9] -0.156 | [10] 0.022 | [11] -0.04

HLTF (UniProt Q14527)
inactive: [1] -0.025 | [2] 0.037 | [3] -0.067 | [4] -0.043 | [5] 0.069 | [6] -0.012 | [7] 0.008 | [8] -0.095 | [9] -0.073 | [10] -0.101 | [11] 0.045

HP1BP3 (UniProt Q5SSJ5)
inactive: [1] 0.026 | [2] -0.057 | [3] 0.043 | [4] -0.034 | [5] 0.025 | [6] 0.132 | [7] 0.113 | [8] -0.048 | [9] 0.067 | [10] -0.023 | [11] 0.014

GLUD2 (UniProt P49448)
inactive: [1] -0.086 | [2] -0.03 | [3] -0.006 | [4] 0.027 | [5] -0.053 | [6] -0.051 | [7] -0.07 | [8] -0.136 | [9] -0.008 | [10] -0.017 | [11] 0.14

GPKOW (UniProt Q92917)
inactive: [1] -0.014 | [2] 0 | [3] -0.096 | [4] -0.216 | [5] 0.042 | [6] 0.122 | [7] 0.048 | [8] -0.078 | [9] -0.061 | [10] -0.01 | [11] -0.025

GTF2E1 (UniProt P29083)
inactive: [1] -0.038 | [2] -0.118 | [3] -0.122 | [4] -0.198 | [5] 0.054 | [6] 0.095 | [7] 0.073 | [8] 0.06 | [9] -0.134 | [10] -0.124 | [11] -0.048

GTF2H3 (UniProt Q13889)
Sequence of UniProt Q13889 (Q13889 whole entry, looked up): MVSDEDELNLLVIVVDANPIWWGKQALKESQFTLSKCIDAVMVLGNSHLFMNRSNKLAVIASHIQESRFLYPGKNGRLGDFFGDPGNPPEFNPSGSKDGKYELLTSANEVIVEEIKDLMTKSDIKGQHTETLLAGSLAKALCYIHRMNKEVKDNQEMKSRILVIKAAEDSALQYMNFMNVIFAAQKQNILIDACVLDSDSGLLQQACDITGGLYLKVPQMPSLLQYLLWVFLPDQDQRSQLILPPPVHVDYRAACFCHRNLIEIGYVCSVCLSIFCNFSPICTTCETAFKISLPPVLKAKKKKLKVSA
inactive: [1] -0.133 | [2] -0.152 | [3] 0.12 | [4] -0.063 | [5] 0.141 | [6] 0.037 | [7] -0.049 | [8] -0.004 | [9] -0.041 | [10] -0.015 | [11] 0.087

GNS (UniProt P15586)
inactive: [1] 0.002 | [2] 0 | [3] -0.109 | [4] 0.01 | [5] -0.006 | [6] -0.036 | [7] 0.019 | [8] -0.026 | [9] -0.049 | [10] 0.003 | [11] 0.002

FDPS (UniProt P14324)
inactive: [1] 0.009 | [2] -0.136 | [3] -0.48 | [4] -0.14 | [5] 0.001 | [6] 0.215 | [7] 0.142 | [8] -0.108 | [9] -0.026 | [10] -0.069 | [11] -0.007

FNTA (UniProt P49354)
active: [10] 0.696
inactive: [1] 0.009 | [2] 0.061 | [3] 0.028 | [4] 0 | [5] -0.02 | [6] 0.004 | [7] -0.02 | [8] 0.016 | [9] -0.001 | [11] 0.111

HMG20A (UniProt Q9NP66)
inactive: [1] 0 | [2] 0.126 | [3] -0.054 | [4] -0.056 | [5] 0.064 | [6] 0.09 | [7] 0.072 | [8] 0.069 | [9] 0 | [10] -0.167 | [11] -0.049

IDI1 isoform 2 (UniProt Q13907)
inactive: [1] -0.062 | [2] 0.01 | [3] -0.038 | [4] 0.024 | [5] -0.03 | [6] 0.008 | [7] -0.017 | [8] 0.078 | [9] -0.066 | [10] 0.035 | [11] 0.066

GEMIN2 (UniProt O14893)
inactive: [1] -0.05 | [2] -0.015 | [3] 0.017 | [4] -0.116 | [5] -0.055 | [6] 0.102 | [7] -0.103 | [8] 0.038 | [10] 0.073 | [11] 0.002
active: [9] 0.375

GDI1 (UniProt P31150)
inactive: [1] -0.018 | [2] -0.066 | [3] -0.051 | [4] -0.04 | [5] -0.016 | [6] 0.022 | [7] 0.014 | [8] -0.012 | [9] -0.037 | [10] -0.04 | [11] 0.032

HIST2H3A (UniProt Q71DI3)
inactive: [1] 0.032 | [2] 0.286 | [3] 0.46 | [4] -0.077 | [5] 0.196 | [6] 0.442 | [7] 0.006 | [8] -0.084 | [9] 0.07 | [10] -0.02 | [11] -0.078

GGT7 (UniProt Q9UJ14)
inactive: [1] -0.034 | [2] 0.04 | [3] -0.076 | [5] -0.081 | [6] 0.062 | [7] 0.058 | [8] -0.009 | [9] -0.061 | [10] 0.002 | [11] -0.019
active: [4] 0.288
